About 83,000 compounds went through this panel and 20% of them were active in at least one assay; those are over-represented in the sample as a whole.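 Assay: single dose, 48 h. Readout: percent growth (0 = no net growth; negative = cell death). Active: <10.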 A number with no mark means an inactive call. The source made the active and inactive calls.
Columns and labels:
Test in all cases: NCI-60 one-dose screen, 48 h (100 = growth as untreated, 0 = no growth, -100 = all killed)
Settings in all cases: 10 µM
DU-145 prostate = tested on: DU-145 prostate
K-562 leukemia = tested on: K-562 leukemia
MALME-3M melanoma = tested on: MALME-3M melanoma
MDA-MB-231 breast = tested on: MDA-MB-231 breast
RXF 393 renal = tested on: RXF 393 renal
SF-268 CNS = tested on: SF-268 CNS
SF-295 CNS = tested on: SF-295 CNS
SF-539 CNS = tested on: SF-539 CNS
UACC-257 melanoma = tested on: UACC-257 melanoma
M14 melanoma = tested on: M14 melanoma

| Structure (SMILES) | growth (DU-145 prostate) | growth (K-562 leukemia) | growth (MALME-3M melanoma) | growth (MDA-MB-231 breast) | growth (RXF 393 renal) | growth (SF-268 CNS) | growth (SF-295 CNS) | growth (SF-539 CNS) | growth (UACC-257 melanoma) | growth (M14 melanoma) |
| --- | --- | --- | --- | --- | --- | --- | --- | --- | --- | --- |
| O=S(=O)(NCl)c1ccccc1 | 106% | 97.3% | 97.5% | 115% | 109% | 99.9% | 94.3% | 106% | 103% | 107% |
| CCc1c(C)[nH]c(=O)c(C(N)=O)c1C#N | 115% | 114% | 103% | 102% | 108% | 105% | 98.1% | 92.9% | 92.5% | 97.5% |
| COc1ccc(CSc2nc3cc(OC)c(OC)cc3c(=O)n2-c2ccc(OC)cc2OC)cc1 | 97.7% | 87.1% | 82.6% | 75.4% | 75.5% | 86.4% | 89.6% | 96.8% | 93.4% | 97% |
| COc1ccc(Nc2ccnc(N3CCN(c4ccnc5cc(Cl)ccc45)CC3)n2)cc1 | 15.6% | 2.55% (active) | 5.65% (active) | 24.8% | -26.6% (active) | 30.3% | -4.17% (active) | -31.4% (active) | -1.27% (active) | -13.3% (active) |
| CN(C)Cc1cccs1 | 111% | 109% | 96.7% | 90.4% | 99.3% | 95.2% | 100% | 96.1% | 96.9% | 94.8% |
| O=C(Nc1ccc(CN2CCOCC2)cc1)c1ccc(-c2cc(Cl)ccc2Cl)o1 | 75.4% | -23.7% (active) | -53.4% (active) | 9.54% (active) | 38.4% | 57.8% | 57.6% | 88.3% | 49.4% | -44.2% (active) |
| COc1cc2nc(Sc3sc(N)nc3C)n(-c3ccc(Oc4ccccc4)cc3)c(=O)c2cc1OC | 98.3% | 78.6% | 98.3% | 90.1% | 85.9% | 102% | 85.4% | 81.3% | 89.7% | 81.6% |
| CN(C)c1ccc2c(c1)OC(N)=C(C#N)C2c1ccc2c(c1)CCCN2C (stereo not drawn) | 25.7% | 16.5% | 67.8% | 38.6% | 8.31% (active) | 49.4% | -14.4% (active) | -2.99% (active) | 54.7% | 2.75% (active) |
| COc1cc(Cl)cc(-c2nn(-c3cccc(NC(=O)Nc4cccc(C(F)(F)F)c4)c3)cc2-c2ccncc2)c1 | 15.9% | 7.61% (active) | -16.6% (active) | -9.21% (active) | 11.8% | 27.9% | -7.87% (active) | 17% | -11.7% (active) | 9.99% (active) |
| CCOC(=O)Cn1nnc(-c2ccc(OCc3ccccc3F)cc2)n1 | 103% | 53% | 36.9% | 104% | 79.9% | 82.8% | 91.7% | 92.4% | 87.5% | 75.1% |
| C[C@H](NC(=O)[C@@H]1CSSC[C@@H](NC(=O)Cc2nc3ccccc3cc2O)C(=O)NCC(=O)N1C)c1ccccc1 | 83.3% | 43.9% | 125% | 70.8% | 122% | 86.6% | 104% | 79.3% | 85.4% | 64.8% |
| COc1ccc(-c2nc(NC(=O)CS(=O)(=O)c3ccc(F)cc3)sc2C)cc1 | 79% | 26.4% | 55.2% | -37.1% (active) | 14.4% | 65.3% | 25.1% | 73.6% | 65.1% | 44% |
| Cc1ccc(C(=O)O)c(N)c1C | 101% | 92.1% | 85.7% | 118% | 111% | 95.9% | 92.6% | 103% | 108% | 96.4% |
| Cc1ccc(/C(CS(=O)(=O)c2ccc(C)cc2)=N\O)cc1 | 111% | 105% | 116% | 103% | 93.6% | 108% | 90.8% | 97.3% | 97% | 116% |
| COc1ccc(-c2cc(/C=C3\C(=O)Nc4cc(Cl)ccc43)[nH]n2)cc1OC | 96.4% | 33.1% | 37.7% | 78.2% | 73.1% | 74.4% | 47.6% | 69.1% | 114% | 68% |
| N=C(N)c1ccc(-c2ccc(-c3ccccc3)s2)cc1F | -95.5% (active) | -70.8% (active) | -76.7% (active) | -82.3% (active) | -86.9% (active) | -84.6% (active) | -77.9% (active) | -97.3% (active) | -84.1% (active) | -93.1% (active) |
| C=CCn1c(C)nc2cc(Nc3nc(Nc4ccc5nc(C)n(CC=C)c5c4)c4ccccc4n3)ccc21 | -96% (active) | -27.7% (active) | -68.3% (active) | -85.8% (active) | -97.4% (active) | -69.8% (active) | -86.6% (active) | -95.8% (active) | -79.8% (active) | -88% (active) |
| O=NN(CCCl)C(=O)NCc1ccc(-c2ccc(CNC(=O)N(CCCl)N=O)cc2)cc1 | 112% | 84.2% | 74.3% | 124% | 108% | 69.7% | 83.2% | 65.7% | 96.6% | 95.4% |
| Cc1cc(=O)oc2cc(OCc3cn(CC(O)CO)nn3)ccc12 (stereo not drawn) | 103% | 96.1% | 109% | 104% |  | 109% | 107% | 95.9% | 112% | 106% |
| O=c1[nH]c(=O)n(C2C[C@@H](O)[C@@H](CO)O2)cc1F (stereo partly drawn) | 37% | 9.63% (active) | 52.7% | 62.1% |  | 24.1% | 8.65% (active) | 5.71% (active) | 67.8% | -6.77% (active) |
| CC(=O)[C@H]1CC[C@H]2[C@@H]3CC[C@@H]4CC=C(C=O)C[C@]4(C)[C@H]3CC[C@]12C | 98.7% | 81.9% | 96.2% | 94.3% | 112% | 92.4% | 93.2% | 92.4% | 96.2% | 89.2% |
| O=C(C=P(c1ccccc1)(c1ccccc1)c1ccccc1)c1ccc(Br)cc1 | 90.5% | 34.6% | 85.5% | 77.5% | 110% | 93.5% | 91.7% | 113% | 102% | 94.1% |
| CCC(CCNc1cc(OC)cc2cccnc12)CN1C(=O)c2ccccc2C1=O (stereo not drawn) | 118% | 101% | 132% | 96% | 117% | 98.7% | 106% | 106% | 119% | 117% |
| Cc1ccc(S(=O)(=O)Nc2cccc3[nH]c(C(F)(F)F)nc23)cc1 | 19% | 11.6% | 12.7% | 31.4% | 3.7% (active) | 60% | 0.543% (active) | -11.9% (active) | 43.1% | 15.2% |
| CCN(CC)CCn1c(=N)n(CC(O)c2ccc(Cl)c(Cl)c2)c2ccccc21 (stereo not drawn) | 97% | -0.392% (active) | -35.6% (active) | 45.1% | 76.3% | 87.2% | 103% | 42.4% | -59.8% (active) | -58.6% (active) |
| O=C(OCc1ncc(-c2ccc(C(F)(F)F)cc2)c(NC2CCCCCC2)n1)c1c(F)c(F)c(F)c(F)c1F | 77.2% | 31.9% | -14.4% (active) | 81.4% | 64.3% | 72.5% | 24.5% | 96.3% | 34.9% | 43.7% |
| Nc1ncncc1-c1ccc(F)cc1 | 115% | 109% | 112% | 127% | 109% | 112% | 100% | 95.6% | 118% | 107% |
| Cc1cc(C)c2c(Nc3ncnc4c3sc3nc(C)cc(C)c34)n[nH]c2n1 | 113% | 93.2% | 94.2% | 99.4% | 97.6% | 103% | 91.3% | 100% | 100% | 99% |

— PubChem BioAssay (NCI)
